Measured values published in the supplement of paper PMC7858590.
Where “and” joins values, the source holds several entries; their conditions need not be identical. Identical values can stand only once.

Tested on: human monocyte-derived macrophages (polarized)
Experiment: cell shape (eccentricity) Z-score vs DMSO control; higher = more elongated, M2-like morphology
Settings: 5 µM; 24 h; macrophage state: M1-polarized (IFNg + TNFa), cytokines present during treatment
Description: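 Primary-screen hits were rescreened on polarized hMDMs with the differentiating cytokines (IL-4 + IL-13 or IFNg + TNFa) kept in the medium during treatment with compound at 5 uM for 24 h. The eccentricity Z-score vs DMSO wells is averaged over experiments.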

| SMILES | cell shape (Z-score) |
| --- | --- |
| COc1cc(Nc2ncc(F)c(Nc3ccc4c(n3)NC(=O)C(C)(C)O4)n2)cc(OC)c1OC | -14.9 |
| CCCCOC(=O)c1ccc(N)cc1 | -0.788 |
| Cc1c(C(N)=O)cc([N+](=O)[O-])cc1[N+](=O)[O-] | 3.38 |
| Cc1onc(-c2ccccc2Cl)c1C(=O)N[C@@H]1C(=O)N2[C@@H]1SC(C)(C)[C@@H]2C(=O)O | -5.49 |
| CS(=O)(=O)c1cccc(CNc2nc(Nc3ccc4c(c3)CCC(=O)N4)ncc2C(F)(F)F)c1 | -3.99 |
| O=C(O)C[C@H](O)C[C@H](O)/C=C/c1c(C2CC2)nc2ccccc2c1-c1ccc(F)cc1 | 5.72 |
| Oc1cccc(O)c1 | -3.74 |
| COc1cccc(NC(=O)/C=C/c2ccc(Cl)cc2)c1 | 4.58 |
| O=C(/C=C/c1cccc(S(=O)(=O)Nc2ccccc2)c1)NO | -3.19 |
| CC1(C)CCC(c2ccc(Cl)cc2)=C(CN2CCN(c3ccc(C(=O)NS(=O)(=O)c4ccc(N[C@H](CCN5CCOCC5)CSc5ccccc5)c(S(=O)(=O)C(F)(F)F)c4)cc3)CC2)C1 | 4.31 |
| Cc1nc(Nc2ncc(C(=O)Nc3c(C)cccc3Cl)s2)cc(N2CCN(CCO)CC2)n1 | 19.8 |
| C[C@@H](N)[C@H]1CC[C@H](C(=O)Nc2ccncc2)CC1 | 5.7 |
| CC1C(=O)C(=O)[C@@H]2O[C@@H]2C1=O (stereo not given in full) | -0.0615 |
| Cc1ccc2c(=O)c3ccccc3n(CCCN)c2c1C | -0.216 |
| CC(C)n1cnc2c(NCc3ccccc3)nc(NCCO)nc21 | 0.237 |
| CN(C)CC[C@H](CSc1ccccc1)Nc1ccc(S(=O)(=O)NC(=O)c2ccc(N3CCN(Cc4ccccc4-c4ccc(Cl)cc4)CC3)cc2)cc1[N+](=O)[O-] | 0.862 |
| N[C@@H](CC(=O)N1CCn2c(nnc2C(F)(F)F)C1)Cc1cc(F)c(F)cc1F | 2.26 |
| C=C1CC[C@@H]2[C@](C)(CO[C@@H]3O[C@H](CO)[C@@H](O)[C@H](O)[C@H]3O)CCC[C@@]2(C)[C@@H]1CCC1=CCOC1=O | -4.62 |
| Cn1cncc1[C@@](N)(c1ccc(Cl)cc1)c1ccc2c(c1)c(-c1cccc(Cl)c1)cc(=O)n2C | -0.763 |
| COc1cc(-c2ccc(=O)[nH]n2)ccc1OC(F)F | -4.29 |
| CC(C)(C)n1nc(-c2cccc3ccccc23)c2c(N)ncnc21 | 6.74 |
| CN(C)CCC=C1c2ccccc2COc2ccccc21 | -7.17 |
| C=C(c1ccc(C(=O)O)cc1)c1cc2c(cc1C)C(C)(C)CCC2(C)C | 8.49 |
| N#CCNC(=O)c1ccc(-c2ccnc(Nc3ccc(N4CCOCC4)cc3)n2)cc1 | 22.9 |

Same assay, conditions: 5 µM; 24 h; macrophage state: M2-polarized (IL-4 + IL-13), cytokines present during treatment

| SMILES | cell shape (Z-score) |
| --- | --- |
| CC(=O)O[C@H]1C(=O)[C@@]2(C)[C@H]([C@H](OC(=O)c3ccccc3)[C@]3(O)C[C@H](OC(=O)[C@H](O)[C@@H](NC(=O)c4ccccc4)c4ccccc4)C(C)=C1C3(C)C)[C@]1(OC(C)=O)CO[C@@H]1C[C@@H]2O | -14.3 and -18.7 |
| CCCCCCCCc1ccc(CCC(N)(CO)CO)cc1 | -15.5 |
| OCCN(CCO)c1nc(N2CCCCC2)c2nc(N(CCO)CCO)nc(N3CCCCC3)c2n1 | 0.465 |
| CCOc1nc2cccc(C(=O)OC(C)OC(=O)OC3CCCCC3)c2n1Cc1ccc(-c2ccccc2-c2nn[nH]n2)cc1 (stereo not given) | -2.81 |
| O=C(Nc1nc2ccc(NC(=O)C34CC5CC(CC(C5)C3)C4)cc2s1)c1ccccc1 | -6.86 |
| O=C(Nc1ccc([N+](=O)[O-])cc1Cl)c1cc(Cl)ccc1O | -8.05 |
| Cc1nc(Nc2n[nH]c3c2CN(C(=O)N[C@H](CN(C)C)c2ccccc2)C3(C)C)c2sccc2n1 | -7.51 |
| N=C(NCCCCCCNC(=N)NC(=N)Nc1ccc(Cl)cc1)NC(=N)Nc1ccc(Cl)cc1 | -10.6 and -7.15 |
| CC(=O)OCCNC(=O)c1cccnc1 | 2.01 |
| COC(=O)Nc1nc2ccc(C(=O)C3CC3)cc2[nH]1 | -16.3 |
| Cc1cc2nc3c(=O)[nH]c(=O)nc-3n(C)c2cc1C=O | 6.26 |
| COc1cc2c(cc1-c1coc3c4c(ccc3c1=O)OC(C)(C)C=C4)OCO2 | -5.25 |
| CCCC[C@@H](O)c1cc(OC)cc(=O)o1 | -3.33 |
| CN(C)CCC=C1c2ccccc2COc2ccccc21 | -5.83 |
| CC(=O)OCC(=O)[C@@]1(O)[C@H](OC(C)=O)C[C@H]2[C@@H]3CCC4=CC(=O)C=C[C@]4(C)[C@@]3(F)[C@@H](O)C[C@@]21C | -9.46 |
| O=C1c2c(O)ccc(O)c2C(=O)c2c(NCCNCCO)ccc(NCCNCCO)c21 | -1.14 |
